Source: PubChem BioAssay AID1985 (Southern Research Specialized Biocontainment Screening …, 2009)
Hit rate of the full screen: of about 2,300 compounds, about 1,000 (43%) were called active. So high a share suggests a set chosen from earlier hits. Some of the results follow. Entries with a potency or affinity are not part of this list. A number with no mark means an inactive call. The rule behind the calls is not given here.

assay: PhoP regulon inhibitor project modified counter assay, GFP fluorescence readout, dose response (AID 1985); details: S. Typhi, 4 h; series mostly up to 150 µM; inhibition: at the top concentration

Compound	inhibition
COc1ccc(NC(=O)CC2Sc3ncnn3C2=O)cc1 (stereo not given)	34.3%
Cc1ccc(NC(=O)c2sccc2C)cc1[N+](=O)[O-]	18.1%
N=c1sc2c(n1Cc1ccccc1)CCCC2	32%
Cc1cc(NC(=O)/C=C/C(=O)N(c2ccccc2C)C(C(=O)NC2CCCC2)c2ccc(F)cc2)no1 (stereo not given)	-12.8%
C[C@@H](NC(=O)[C@@H]1Cc2ccccc2CN1)C(=O)NCC1CCCO1 (stereo not given in full)	-20.9%
CC(C)(C)Nc1c2ccccc2nc2ccccc12	-15%
COc1c(C(=O)N2CCCC2)ccc2ccccc12	-21.1%
CC1CCN(C(=O)COc2ccc(Nc3ccccc3)cc2)CC1	-4.41%
COc1ccccc1Nc1cc(C(=O)NCc2cccnc2)c2ccccc2n1	-14.3%
COc1ccc(Nc2c3c(nc4ccc(C)cc24)CCC3)cc1	-11.8%
CCOc1ccc(NC(=S)Nc2cc(C)[nH]n2)cc1	-18.7%
CCOC(=O)c1ccc(NC(=O)C2CCC(CNc3c(N4CCOCC4)c(=O)c3=O)CC2)cc1 (stereo not given)	12.1%
CCCCNC(=O)CCC(=O)Nc1ccc2nc(N3CCC(C)CC3)cc(C)c2c1	32.3%
COc1ccc(N=CC2=C(Nc3ccc(OC)cc3)c3c(C)nn(-c4ccccn4)c3CC2)cc1	3.36%
CCO[C@H]1OC(C(=O)O)=C[C@@H](c2ccccc2)[C@@H]1CCCO	-17.4%
Clc1ccc2c(c1)C(N1CCNCC1)Cc1ccccc1S2 (stereo not given)	31%
O=C(NCc1ccco1)C1CCN(C(=O)c2cc3sccc3n2Cc2ccc(Cl)cc2)CC1	-20.7%
Cc1ccc2nc(/C(C#N)=C\c3ccc(N4CCCCC4)c([N+](=O)[O-])c3)[nH]c2c1	37.4% [at 75 µM]
C#CCOCCOCCOCCNc1nc(N2CCN(C(=O)CCCCCCCCCCNC(=O)[C@H](CCCCN)n3cc(CCO)nn3)CC2)nc(N2CCN(C(=O)CCCCCCCCCCNC(=O)[C@H](CCCCN)n3cc(CCO)nn3)CC2)n1	-15.8%
CCOC(=O)c1cc(-c2ccncc2)nc2c1c(C)nn2-c1ccccn1	16.8%
CN(C)/C=N/c1ncc(C(=O)c2ccc(Cl)cc2)s1	-14.3%
Nc1ccc(N=Nc2ccccc2)c(N)n1	6.79%
Cc1cc(-c2nc3ccccc3o2)c2ccccc2n1	9.15%
Nc1nn2cc(-c3ccccc3)nc2c2ccccc12	-4.55%
Cc1ccc(C)c(Nc2cc(C)nc3ccccc23)c1	19.5%
Nc1nc2ccccc2cc1-c1cccs1	14.8%
CCCN(C(=O)CSc1nc2ccccc2n1CC)C1CCS(=O)(=O)C1 (stereo not given)	7.08%
CCOc1ccc(-c2ccc(SCC(=O)N3CCOCC3)nn2)cc1	-13.1%

Compound	inhibition
CCCCc1cc(=O)oc2cc(C)cc(OCC(=O)NCC3CCC(C(=O)O)CC3)c12 (stereo not given)	-5.3%
CC(C)C(NC(=O)c1ccc(Cl)cc1)C(=O)NCC1CCCO1 (stereo not given)	-10.1%
Clc1ccc2c(c1)c1cc(Cl)ccc1n2CN1CCOCC1	23.1%
Cc1ccc(N(CC(=O)Nc2c(C)n(C)n(-c3ccccc3)c2=O)S(C)(=O)=O)cc1C	-10.6%
OCC[C@H]1C[C@H](O)[C@@H](O)[C@@]2(Cc3ccccc3CO2)O1	18.1%
O=C(NC1(C(F)(F)F)C(=O)Nc2c1c(=O)[nH]c(=O)n2-c1ccccc1)c1ccncc1 (stereo not given)	12.6%
Cc1ccn2cc(-c3ccc4c(c3)NC(=O)CO4)nc2c1	-12.7%
Cc1csc2ncc(C(=O)Nc3ccon3)c(=O)n12	-6.76%
CC(=O)Nc1ccc(S(=O)(=O)Nc2nc3ccccc3nc2Nc2cccc(S(N)(=O)=O)c2)cc1	10.4%
Cc1cccc(NC(=O)C2CCCN2S(=O)(=O)c2ccc3c(c2)n(C)c(=O)c(=O)n3C)c1 (stereo not given)	9.71%
Cc1ccc(NNS(=O)(=O)c2ccc(C)cc2)cc1	-6.56%
Cc1cccc(NCN2C(=O)c3ccccc3C2=O)c1	-4.13%
Cc1cc(C)c(S(=O)(=O)Nc2cccnc2)c(C)c1	-5.79%
CCOc1ccccc1NC(=O)NS(=O)(=O)c1ccc(C)cc1	8.52%
CC(C)NC(=O)Nc1ccc(Br)cc1Cl	-8.92%
CC1CC(C)CN(C(=O)c2ccc(NC(=O)c3ccc(=O)[nH]c3)cc2)C1 (stereo not given)	6.58%
COCCNC(=O)CN(C(=O)CCC(=O)Nc1ccccn1)c1ccc(F)c(Cl)c1	10.1%
O=C(NCCOc1ccccc1)c1ncn[nH]1	16.9%
O=C(OCCCN1C(=O)c2ccccc2C1=O)c1ccco1	-4.23%
CC(C)CCNC(=O)c1cc2c(s1)-c1ccccc1S(=O)(=O)C2	3.1%
CN1CCc2c(sc3c2C(=O)NC(c2ccc4c(c2)OCO4)N3)C1 (stereo not given)	-33.9%
NS(=O)(=O)c1ccc(CNc2ccc3ccccc3n2)cc1	15%
CCOC(=O)C1CCN(C(=O)CCc2nc3ccccc3[nH]2)CC1	22.6%
O=C(CSc1ccccc1)N1CCC(N2CCC(C(=O)N3CCCC3)CC2)CC1	-2.03%
Cc1c(CC(=O)N2CCC(C(N)=O)CC2)c(=O)oc2cc3c(cc12)CCC1(CCCCC1)O3	-10.6%
C#CCOCCOCCOCCNc1nc(N2CCN(C(=O)CCCCCCCCCCNC(=O)Cn3cc(CCCCCN)nn3)CC2)nc(N2CCN(C(=O)CCCCCCCCCCNC(=O)[C@@H]([C@H](C)O)n3cc(C)nn3)CC2)n1	-35.2%
Cc1nc2ccccn2c1/C(O)=C1\C(=O)C(=O)N(CCN2CCOCC2)C1c1cccnc1 (stereo not given)	-35%
